This passage reports Potency and outcome results from PubChem BioAssay (Tox21).

The nature of experiment [1]: qHTS assay to identify aromatase inhibitors - cell viability counter screen (AID 743084).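 Further: cells stimulated with testosterone during compound exposure; nearly all actives have a fitted effect of over 55% in size.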 Further: potency means the concentration at half of the fitted maximal effect.
In experiment [2] the target is Aryl hydrocarbon receptor (Homo sapiens) (UniProt P35869). The experiment can be described thus: qHTS assay to identify small molecule that activate the aryl hydrocarbon receptor (AhR) signaling pathway (AID 743085). Further: nearly all actives have a fitted effect of over 15% in size. Further: potency means the concentration at half of the fitted maximal effect.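 On activation: HG2L7.5c1 human HepG2 liver cells with stably integrated DRE-driven firefly reporter; series mostly up to about 70 µM.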 A digest of the protocol:
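Luminescence (ONE-Glo) from a dioxin-responsive-element luciferase reporter in HG2L7.5c1 HepG2 cells after 24 hr compound exposure at 37C; viability measured by CellTiter-Fluor fluorescence beforehand.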
For orientation: qHTS replaces the single test concentration by a dilution series.

Experiment [3] in a line: qHTS assay to identify small molecule that activate the aryl hydrocarbon receptor (AhR) signaling pathway - cell viability counter screen (AID 743086). Further: series mostly up to about 70 µM; nearly all actives have a fitted effect of over 45% in size. In short, it runs like this: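 Cytotoxicity counter screen: CellTiter-Fluor signal (30 min, 37 C) in 4000 HepG2 cells/well carrying the DRE-luciferase reporter, following 24 h compound exposure at 37 C.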
Experiment [4] deals with Peroxisome proliferator-activated receptor gamma (Homo sapiens) (UniProt P37231). The experiment can be described thus: qHTS assay to identify small molecule agonists of the peroxisome proliferator-activated receptor gamma (PPARg) signaling pathway (AID 743094; active means well fitted activation curve with a large enough effect in the signal ratio in the repeat runs, not every such curve was filed as active; the % refers to the signal ratio). A digest of the protocol:
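GeneBLAzer PPARg UAS-bla HEK293H cells carrying a stably integrated beta-lactamase reporter were pre-incubated 5 h at 37C, then exposed to compounds in DMSO for 17 h at 37C; LiveBLAzer B/G FRET substrate was added for 1 h at room temperature and fluorescence read.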

Experiment [5] has the same target. The experiment in a line: qHTS assay to identify small molecule antagonists of the peroxisome proliferator-activated receptor gamma (PPARg) signaling pathway (AID 743191; calls by dose curve; further: series mostly up to about 63 µM; nearly all actives have a fitted effect of over 30% in size). In short, it runs like this:
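Beta-lactamase reporter under UAS control in HEK293H PPARg-bla cells; compound treatment 17 h at 37C. Read-out: fluorescence intensity after 1 h room-temperature incubation with LiveBLAzer B/G FRET substrate.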

Experiment [6] can be described thus: qHTS assay to identify small molecule antagonists of the peroxisome proliferator-activated receptor gamma (PPARg) signaling pathway - cell viability counter screen (AID 743194). Further: nearly all actives have a fitted effect of over 55% in size. Further: potency means the concentration at half of the fitted maximal effect. To be noted: Potency: co-treated with 50 nM rosiglitazone unless noted. A digest of the protocol:
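Viability was measured as CellTiter-Glo luminescence in GeneBLAzer PPARg UAS-bla HEK293H cells. These cells had been exposed 17 h at 37 C to compounds together with rosiglitazone at 50 nM final, with the beta-lactamase readout taken in the same wells.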

Experiment [7] can be described thus: qHTS assay for small molecule agonists of the antioxidant response element (ARE) signaling pathway - cell viability counter screen (AID 743203; calls by dose curve; further: nearly all actives have a fitted effect of over 55% in size; further: potency means the concentration at half of the fitted maximal effect). In short, it runs like this:
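CellSensor ARE-bla HepG2 cells, 2,000 per well, rested 5 hrs at 37C/5% CO2, then exposed to compound in DMSO for 16 hrs; viability read as CellTiter-Glo luminescence after 30 min at room temperature, in the reporter wells.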

Experiment [8] can be described thus: qHTS assay for small molecule activators of the heat shock response signaling pathway - cell viability counter screen (AID 743209). Further: nearly all actives have a fitted effect of over 50% in size. Further: potency means the concentration at half of the fitted maximal effect. A digest of the protocol:
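CellSensor HSE-bla HeLa cells, plated overnight at 37 C/5% CO2, were exposed to compounds in DMSO for 5 h at 37 C. Viability was then read in the same wells by CellTiter-Glo luminescence after 30 min at room temperature.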

A short description of experiment [9]: qHTS assay for small molecule activators of the heat shock response signaling pathway (AID 743210; active means well fitted activation curve with a large enough effect in the signal ratio in the repeat runs, with a control signal flat, not every such curve was filed as active; the % refers to the signal ratio;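 further: HeLa cells with beta-lactamase reporter driven by heat shock elements; series mostly up to about 63 µM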). In short, it runs like this:
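In HSE-bla HeLa cells, 5 h compound incubation (37 C) precedes addition of LiveBLAzer B/G substrate; after 2.5 h at room temperature, fluorescence intensity indicates reporter induction.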

A short description of experiment [10]: qHTS assay to identify small molecule agonists of the peroxisome proliferator-activated receptor delta (PPARd) signaling pathway - cell viability counter screen (AID 743211). Further: nearly all actives have a fitted effect of over 55% in size. Further: potency means the concentration at half of the fitted maximal effect. In short, it runs like this: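 Viability was measured as CellTiter-Glo luminescence (30 min, room temperature) in the same wells as the beta-lactamase readout. GeneBLAzer PPARd UAS-bla HEK293H cells received compound after 5 h plating and were incubated 17 h at 37 C.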

Experiment [11] can be described thus: qHTS assay to identify small molecule antagonists of the peroxisome proliferator-activated receptor delta (PPARd) signaling pathway - cell viability counter screen (AID 743213). Further: nearly all actives have a fitted effect of over 50% in size. Further: potency means the concentration at half of the fitted maximal effect. In short, it runs like this:
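Cytotoxicity counter screen: CellTiter-Glo luminescence read 30 min after addition, in the same wells as the reporter assay. There, PPARd UAS-bla HEK293H cells (3000/well) were treated 17 h at 37 C with compound and 300 nM L165041.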

A short description of experiment [12]: qHTS assay to identify small molecule agonists of the farnesoid-X-receptor (FXR) signaling pathway - cell viability counter screen (AID 743218). Further: nearly all actives have a fitted effect of over 45% in size. Further: potency means the concentration at half of the fitted maximal effect. A digest of the protocol:
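FXR-UAS-bla HEK 293T cells, plated 5 h at 37 C, were exposed to compounds for 16 h at 37 C. CellTiter-Glo was then added to the same wells as the bla readout; luminescence read after 30 min at room temperature.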

Experiment [13] can be described thus: qHTS assay to identify small molecule antagonists of the farnesoid-X-receptor (FXR) signaling pathway - cell viability counter screen (AID 743221; active means well fitted cell-killing curve with a large enough effect in the repeat runs, not every such curve was filed as active; further: nearly all actives have a fitted effect of over 50% in size). A digest of the protocol: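 Cytotoxicity counter screen run in the FXR-bla reporter wells: HEK 293T cells exposed to compound with 50 uM (final) chenodeoxycholic acid for 16 h, 37 C, then viability measured by CellTiter-Glo luminescence after 30 min, room temperature.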

Experiment [14] is described as follows: qHTS assay for small molecule agonists of the antioxidant response element (ARE) signaling pathway (AID 743202; active means well fitted activation curve with a large enough effect in the signal ratio in the repeat runs, not every such curve was filed as active; the % refers to the signal ratio). In short, it runs like this:
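An ARE-responsive beta-lactamase gene stably integrated in HepG2 cells serves as reporter. After 5 h plating and 16 h compound incubation at 37 C, fluorescence of the B/G FRET substrate was measured.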

The target in experiment [15] is Peroxisome proliferator-activated receptor delta (Homo sapiens) (UniProt Q03181). The experiment in a line: qHTS assay to identify small molecule agonists of the peroxisome proliferator-activated receptor delta (PPARd) signaling pathway (AID 743212; calls by dose curve). In short, it runs like this:
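HEK293H UAS-bla reporter cells, human PPARd system; compounds delivered in DMSO after 5 h plating, then at 37 C. Beta-lactamase FRET read, 2 h RT substrate step.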

Experiment [16] has the same target. The experiment can be described thus: qHTS assay to identify small molecule antagonists of the peroxisome proliferator-activated receptor delta (PPARd) signaling pathway (AID 743215; active means well fitted inhibition curve with a large enough effect in the signal ratio in the repeat runs, not every such curve was filed as active; the % refers to the signal ratio;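 further: cells stimulated with agonist L165041 at 300 nM final during compound exposure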; further: potency means the concentration at half of the fitted maximal effect). In short, it runs like this:
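PPARd UAS-bla HEK293H cells were pre-incubated 5 h at 37 C, then given test compounds in DMSO plus agonist L165041 (300 nM final). After 17 h at 37 C, beta-lactamase FRET substrate was added; fluorescence read after 2 h at room temperature.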

Experiment [17] deals with Vitamin D3 receptor (Homo sapiens) (UniProt P11473). The experiment can be described thus: qHTS assay to identify small molecule agonists of the vitamin D receptor (VDR) signaling pathway (AID 743222; calls by dose curve). A digest of the protocol:
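VDR-bla cells were plated 4 h at 37C/5% CO2, then exposed to compounds in DMSO for 16 h. After LiveBLAzer B/G FRET substrate addition and 2 h at room temperature, beta-lactamase reporter fluorescence was read.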

Experiment [18] shares this target. The experiment can be described thus: qHTS assay to identify small molecule antagonists of the vitamin D receptor (VDR) signaling pathway (AID 743223; active means well fitted inhibition curve with a large enough effect in the signal ratio in the repeat runs, not every such curve was filed as active; the % refers to the signal ratio). A digest of the protocol: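 Antagonist mode: compound added to VDR-bla cells alongside agonist 1alpha,25-dihydroxyvitamin D3 (3 nM final), incubation 16 h at 37C. Read-out is LiveBLAzer FRET fluorescence, 2 h at room temperature.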

Experiment [19] addresses Bile acid receptor (Homo sapiens) (UniProt Q96RI1). The experiment in a line: qHTS assay to identify small molecule agonists of the farnesoid-X-receptor (FXR) signaling pathway (AID 743220; active means well fitted activation curve with a large enough effect in the signal ratio in the repeat runs, not every such curve was filed as active; the % refers to the signal ratio). A digest of the protocol: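 Beta-lactamase reporter under UAS control in GeneBLAzer FXR HEK 293T cells (5000/well) measured with LiveBLAzer FRET substrate after 2 h at room temperature. Compound exposure lasted 16 h at 37C.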

Experiment [20] has the same target. The experiment can be described thus: qHTS assay to identify small molecule antagonists of the farnesoid-X-receptor (FXR) signaling pathway (AID 743217; active means well fitted inhibition curve with a large enough effect in the signal ratio in the repeat runs, not every such curve was filed as active; the % refers to the signal ratio). In short, it runs like this:
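FXR-UAS-bla HEK 293T cells pre-incubated 5 h at 37 °C, then exposed to compounds with chenodeoxycholic acid (50 uM final) for 16 h at 37 °C. Beta-lactamase reporter read by LiveBLAzer B/G FRET substrate fluorescence after 2 h at room temperature.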

Several values for one entry are separate records, joined by “and”; a condition that tells them apart may be missing. Identical values can stand only once. Inconclusive results are not listed. Some compounds were tested as several samples or in several runs, with calls that do not always agree. Activity calls are given as the source filed them. Unless noted, the call rests on the fitted dose curve; in most records, active means well fitted curve in the direction sought with a large enough effect in the repeat runs; inconclusive means weak or mixed curves; inactive means no such curve, though single readings can be large; an effect the other way counts as inactive or inconclusive.

Sequence of Peroxisome proliferator-activated receptor gamma (Homo sapiens) (P37231 whole entry, looked up): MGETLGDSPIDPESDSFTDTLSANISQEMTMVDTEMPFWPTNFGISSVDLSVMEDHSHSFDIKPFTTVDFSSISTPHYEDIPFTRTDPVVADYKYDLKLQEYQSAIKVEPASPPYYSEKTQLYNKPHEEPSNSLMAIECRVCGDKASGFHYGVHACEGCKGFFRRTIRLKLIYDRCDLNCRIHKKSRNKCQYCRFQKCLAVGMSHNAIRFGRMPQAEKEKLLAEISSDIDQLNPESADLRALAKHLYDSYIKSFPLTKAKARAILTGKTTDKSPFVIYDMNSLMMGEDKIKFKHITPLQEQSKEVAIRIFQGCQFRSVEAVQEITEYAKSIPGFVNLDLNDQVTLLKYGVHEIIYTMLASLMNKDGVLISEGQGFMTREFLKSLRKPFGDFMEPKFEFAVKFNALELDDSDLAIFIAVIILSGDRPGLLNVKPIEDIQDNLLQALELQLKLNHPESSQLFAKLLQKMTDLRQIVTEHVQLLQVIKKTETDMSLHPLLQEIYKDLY
Sequence of Vitamin D3 receptor (Homo sapiens) (P11473 whole entry, looked up): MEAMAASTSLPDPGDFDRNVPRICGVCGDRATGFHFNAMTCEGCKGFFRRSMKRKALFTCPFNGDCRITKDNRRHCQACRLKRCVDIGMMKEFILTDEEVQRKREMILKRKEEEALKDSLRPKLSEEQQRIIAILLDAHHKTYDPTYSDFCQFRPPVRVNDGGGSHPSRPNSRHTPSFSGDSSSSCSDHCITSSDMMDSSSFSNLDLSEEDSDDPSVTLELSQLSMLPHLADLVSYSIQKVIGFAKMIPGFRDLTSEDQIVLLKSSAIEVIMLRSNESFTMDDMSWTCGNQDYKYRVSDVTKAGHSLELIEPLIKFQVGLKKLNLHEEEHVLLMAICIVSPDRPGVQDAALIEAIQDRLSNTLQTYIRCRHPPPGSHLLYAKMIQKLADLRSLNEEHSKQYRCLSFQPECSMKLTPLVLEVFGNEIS
Sequence of Aryl hydrocarbon receptor (Homo sapiens) (P35869 whole entry, looked up): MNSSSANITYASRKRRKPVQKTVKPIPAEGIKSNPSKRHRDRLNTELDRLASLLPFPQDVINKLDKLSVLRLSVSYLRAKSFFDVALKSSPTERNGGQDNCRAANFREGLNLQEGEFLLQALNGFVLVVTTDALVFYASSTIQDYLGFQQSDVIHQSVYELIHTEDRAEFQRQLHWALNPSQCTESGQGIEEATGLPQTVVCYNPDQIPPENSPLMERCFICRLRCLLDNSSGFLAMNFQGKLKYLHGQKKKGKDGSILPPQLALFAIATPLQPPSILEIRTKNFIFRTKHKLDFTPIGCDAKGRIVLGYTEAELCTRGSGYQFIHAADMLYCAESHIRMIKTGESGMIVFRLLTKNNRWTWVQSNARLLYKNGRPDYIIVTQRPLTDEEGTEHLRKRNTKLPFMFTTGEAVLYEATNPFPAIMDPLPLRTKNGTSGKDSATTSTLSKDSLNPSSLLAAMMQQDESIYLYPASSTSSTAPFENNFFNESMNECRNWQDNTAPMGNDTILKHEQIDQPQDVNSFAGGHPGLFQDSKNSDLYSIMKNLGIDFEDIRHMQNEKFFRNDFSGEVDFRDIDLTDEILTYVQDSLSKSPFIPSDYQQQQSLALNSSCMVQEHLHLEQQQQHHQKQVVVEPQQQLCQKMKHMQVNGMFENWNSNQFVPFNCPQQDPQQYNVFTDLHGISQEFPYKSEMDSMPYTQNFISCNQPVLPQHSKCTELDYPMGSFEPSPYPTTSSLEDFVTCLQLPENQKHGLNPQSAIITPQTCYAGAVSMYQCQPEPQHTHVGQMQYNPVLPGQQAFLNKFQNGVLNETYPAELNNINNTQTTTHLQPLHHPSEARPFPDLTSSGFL
Sequence of Bile acid receptor (Homo sapiens) (Q96RI1 whole entry, looked up): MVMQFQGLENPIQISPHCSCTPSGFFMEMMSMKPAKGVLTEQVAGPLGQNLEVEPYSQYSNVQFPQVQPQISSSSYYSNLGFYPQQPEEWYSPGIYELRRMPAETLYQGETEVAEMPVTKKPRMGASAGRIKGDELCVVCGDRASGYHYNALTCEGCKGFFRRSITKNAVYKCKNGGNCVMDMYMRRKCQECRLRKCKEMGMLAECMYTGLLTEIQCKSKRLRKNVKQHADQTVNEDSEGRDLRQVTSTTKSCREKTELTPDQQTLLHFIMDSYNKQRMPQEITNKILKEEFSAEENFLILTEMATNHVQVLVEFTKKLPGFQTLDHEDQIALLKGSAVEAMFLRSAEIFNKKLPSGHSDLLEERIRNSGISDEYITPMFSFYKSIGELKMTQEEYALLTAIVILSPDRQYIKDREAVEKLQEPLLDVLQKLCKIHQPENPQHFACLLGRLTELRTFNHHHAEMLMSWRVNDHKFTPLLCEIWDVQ
Sequence of Peroxisome proliferator-activated receptor delta (Homo sapiens) (Q03181 whole entry, looked up): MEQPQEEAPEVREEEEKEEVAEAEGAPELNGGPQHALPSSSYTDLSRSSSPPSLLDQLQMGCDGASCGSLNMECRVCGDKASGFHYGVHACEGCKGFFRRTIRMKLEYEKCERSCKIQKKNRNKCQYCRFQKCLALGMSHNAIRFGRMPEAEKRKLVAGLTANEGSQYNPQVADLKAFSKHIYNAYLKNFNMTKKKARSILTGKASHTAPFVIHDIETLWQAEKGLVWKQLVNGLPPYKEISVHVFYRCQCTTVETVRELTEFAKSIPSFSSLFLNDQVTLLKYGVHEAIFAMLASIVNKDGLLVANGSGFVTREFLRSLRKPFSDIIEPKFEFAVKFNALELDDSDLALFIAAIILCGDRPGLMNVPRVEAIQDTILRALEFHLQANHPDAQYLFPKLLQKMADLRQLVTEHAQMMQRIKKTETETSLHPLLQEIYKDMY

Regarding `Oc1cc(Cl)c(Cl)cc1Cl`, the Potency result in [1], in [2], in experiment [3], in experiment [4], in experiment [5] and in experiment [6] was “inactive” in each case. Also, the Potency entry in experiment [7], in [8], in experiment [9], in experiment [10], in experiment [11] and in experiment [12] was “inactive” each time. In addition, the Potency result in experiment [13] was “inactive”.

With `COP(=S)(OC)Oc1cc(Cl)c(Cl)cc1Cl`, the Potency entry in [1], in experiment [3], in experiment [4], in experiment [6], in [14] and in [7] was “inactive” in each case. For the same molecule, the Potency entry in experiment [8], in experiment [9], in experiment [10], in experiment [15], in [11] and in [16] was “inactive” throughout. The Potency entry in experiment [12] and in experiment [13] was “inactive” throughout. The Potency entry in experiment [2] is “inactive and 30.4 µM (active)”.

As for `CCN(CC)C(=O)/C(Cl)=C(\C)OP(=O)(OC)OC`, the Potency entry in experiment [1], in experiment [2], in experiment [3], in experiment [4], in experiment [6] and in experiment [14] was “inactive” each time. Moreover, the Potency entry in experiment [7], in experiment [8], in experiment [9], in [10], in [15] and in [11] was “inactive” in each case. In addition, the Potency result in experiment [16] and in experiment [13] was “inactive” throughout. Further, the outcome in [17] and in experiment [18] was inactive.

In the case of `COC(=O)c1sccc1S(=O)(=O)NC(=O)Nc1nc(C)nc(OC)n1`, the Potency entry in experiment [1], in experiment [2], in experiment [3], in experiment [4], in [5] and in experiment [14] was “inactive” throughout. Also, the Potency result in [7], in experiment [8], in [9], in experiment [10], in experiment [15] and in experiment [11] was “inactive” in each case. Moreover, the Potency result in [16], in [12] and in experiment [13] was “inactive” each time. In addition, the call in experiment [17] and in experiment [18] was inactive.

Take `NNC(N)=S`: the Potency in [1] was 28.4 µM (active) and inactive; in [2], “inactive and 19.3 µM (active)”; in experiment [8] it was 40.4 µM (active) and inactive; in [11], 8.07 µM (active) and inactive; in [16] it was 43.6 µM (active). In addition, the Potency entry in experiment [3], in [4], in experiment [5], in [6], in experiment [14] and in [7] was “inactive” in each case. The Potency result in experiment [15], in [12] and in experiment [13] was “inactive” each time. The molecule was called inactive in experiment [19], in experiment [17] and in [18].

`O=P(Oc1ccccc1)(Oc1ccccc1)Oc1ccccc1`: the Potency result in experiment [1], in experiment [2], in [3], in [4], in experiment [14] and in experiment [7] was “inactive” in each case. Further, the Potency result in [8], in experiment [9], in experiment [15], in experiment [11], in [16] and in experiment [13] was “inactive” in each case. Moreover, the Potency in experiment [10] was 24.4 µM (active). In addition, the molecule was called inactive in [17] and in experiment [18].

As to `C#C[C@]1(O)CC[C@H]2[C@@H]3CCC4=CC(=O)CC[C@]4(C)[C@H]3CC[C@@]21C`, the Potency result in experiment [1], in experiment [2], in experiment [3], in experiment [4], in experiment [6] and in experiment [14] was “inactive” each time. Besides, the Potency result in experiment [7], in experiment [8], in experiment [9], in experiment [10], in experiment [15] and in experiment [11] was “inactive” throughout. Moreover, the Potency entry in experiment [16], in experiment [20], in experiment [12] and in experiment [13] was “inactive” in each case.

With `CCC(=O)O[C@H]1CC[C@H]2[C@@H]3CCC4=CC(=O)CC[C@]4(C)[C@H]3CC[C@]12C`, the Potency entry in experiment [1], in [2], in [3], in [4], in experiment [9] and in experiment [15] was “inactive” each time. Further, the Potency entry in [11], in [16] and in [13] was “inactive” throughout. Also, the Potency is 49 µM [setting not given] (active) and inactive in [6]; 68.6 µM (active) and inactive in experiment [7]; 54.9 µM (active) and inactive in experiment [8]; 49 µM (active) and inactive in [10]; 54.9 µM (active) and inactive in [12].
